The values that follow come from PubChem BioAssay (EPA / NIEHS).

Records with an inconclusive call do not appear. Active and inactive are the calls of the source. Rule for the calls: active = hit-call score of the fitted dose curve at least 0.9, where 1 is the maximum; inconclusive = response in the unintended direction; inactive = score below 0.9.

Sequence of AR (gene 367) (P10275 whole entry, looked up): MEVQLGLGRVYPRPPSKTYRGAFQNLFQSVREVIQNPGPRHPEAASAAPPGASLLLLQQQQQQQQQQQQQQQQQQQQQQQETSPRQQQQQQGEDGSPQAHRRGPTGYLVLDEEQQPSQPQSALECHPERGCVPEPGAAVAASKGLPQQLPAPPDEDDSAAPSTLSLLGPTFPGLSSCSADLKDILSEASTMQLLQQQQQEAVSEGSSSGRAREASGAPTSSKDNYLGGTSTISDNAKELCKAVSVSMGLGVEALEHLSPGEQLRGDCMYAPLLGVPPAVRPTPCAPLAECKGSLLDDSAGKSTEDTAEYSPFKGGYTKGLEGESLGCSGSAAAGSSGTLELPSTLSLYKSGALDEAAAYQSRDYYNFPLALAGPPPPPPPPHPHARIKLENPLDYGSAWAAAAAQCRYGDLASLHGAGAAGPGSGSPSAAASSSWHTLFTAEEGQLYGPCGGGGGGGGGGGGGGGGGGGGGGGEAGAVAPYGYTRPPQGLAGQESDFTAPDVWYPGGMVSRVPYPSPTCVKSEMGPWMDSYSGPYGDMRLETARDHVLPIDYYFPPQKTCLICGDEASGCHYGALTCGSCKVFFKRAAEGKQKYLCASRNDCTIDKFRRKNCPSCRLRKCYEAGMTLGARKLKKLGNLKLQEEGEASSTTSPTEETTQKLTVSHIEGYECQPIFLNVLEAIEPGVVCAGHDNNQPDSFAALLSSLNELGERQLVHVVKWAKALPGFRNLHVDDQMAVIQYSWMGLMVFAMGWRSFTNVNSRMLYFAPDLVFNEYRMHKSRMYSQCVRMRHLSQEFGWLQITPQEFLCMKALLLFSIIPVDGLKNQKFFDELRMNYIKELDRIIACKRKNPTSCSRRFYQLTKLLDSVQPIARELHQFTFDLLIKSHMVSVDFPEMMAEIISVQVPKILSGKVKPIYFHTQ

One assay has as its target AR (gene 367) (UniProt P10275). The assay is described as follows: ACEA_AR_agonist_80hr: ACEA Biosciences xCELLigence Real-Time Cell Analysis on Androgen Receptor Agonism for Proliferation (AID 2283783).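 Note: hits increase impedance growth signal above DMSO baseline.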 Put shortly: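 Eight concentrations, 1:4 serial dilution from a 100 uM final top, in biological duplicate. Impedance-based real-time growth of 22Rv1 cells after overnight baseline, recorded hourly and read at 80 hours. Controls: testosterone, MG132, assay media.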
With `CCCCCC[C@@H](O)C/C=C\CCCCCCCC(=O)OCC(O)CO` (some centres not stated), the compound was called inactive.

For `COc1cc(O)c(C(=O)c2ccccc2)cc1S(=O)(=O)O`, the AC50 is 0.0228 µM (active).

`Cc1ccc(C)c(OCCCC(C)(C)C(=O)O)c1`: the compound was classed as inactive. On the same count and under the same terms, the entry for `O=C(O)c1ccc2c(c1)C(=O)OC2=O` is “inactive”.

The target in a further assay is AR (gene 367) (UniProt P10275). The assay can be described thus: ACEA_AR_antagonist_80hr: ACEA Biosciences xCELLigence Real-Time Cell Analysis on Androgen Receptor Antagonism for Proliferation (AID 2283787).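 Note: 22Rv1 human prostate cancer cells with growth followed by electrical impedance; hits lower the impedance growth signal relative to DMSO.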 A digest of the protocol:
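Impedance-based real-time growth of 22Rv1 prostate cells, read 80 h after dosing. Eight concentrations, 1:4 series, top 100 uM final (0.5% DMSO), n = 2; signal decrease scored against DMSO.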
For the compound `CCCCCC[C@@H](O)C/C=C\CCCCCCCC(=O)OCC(O)CO` (some centres not stated), the compound was called inactive.

For `Cc1ccc(C)c(OCCCC(C)(C)C(=O)O)c1`, the result was inactive. As to `O=C(O)c1ccc2c(c1)C(=O)OC2=O`, the result was inactive.

By AC50 is commonly meant the midpoint of the concentration-response curve, whichever way the signal moves.
